# Source: ChEMBL document CHEMBL1961873, “Compounds: GSK PKIS; Assays: Nanosyn kinase panel” (2012)
# Tests used:
# [1] = target: Serine/threonine-protein kinase 4 (Homo sapiens) (UniProt Q13043); conditions: at 0.1 µM
# [2] = target: Serine/threonine-protein kinase 4 (Homo sapiens) (UniProt Q13043); conditions: at 1 µM
# [3] = target: Serine/threonine-protein kinase 3 (Homo sapiens) (UniProt Q13188); conditions: at 0.1 µM
# [4] = target: Serine/threonine-protein kinase 3 (Homo sapiens) (UniProt Q13188); conditions: at 1 µM
# [5] = target: Serine/threonine-protein kinase 26 (Homo sapiens) (UniProt Q9P289); conditions: at 0.1 µM
# [6] = target: Serine/threonine-protein kinase 26 (Homo sapiens) (UniProt Q9P289); conditions: at 1 µM
# [7] = target: Serine/threonine-protein kinase PAK 1 (Homo sapiens) (UniProt Q13153); conditions: at 0.1 µM
# [8] = target: Serine/threonine-protein kinase PAK 1 (Homo sapiens) (UniProt Q13153); conditions: at 1 µM
# [9] = target: Serine/threonine-protein kinase PAK 2 (Homo sapiens) (UniProt Q13177); conditions: at 0.1 µM
# [10] = target: Serine/threonine-protein kinase PAK 2 (Homo sapiens) (UniProt Q13177); conditions: at 1 µM
# [11] = target: Serine/threonine-protein kinase PAK 3 (Homo sapiens) (UniProt O75914); conditions: at 0.1 µM
# [12] = target: Serine/threonine-protein kinase PAK 3 (Homo sapiens) (UniProt O75914); conditions: at 1 µM
# [13] = target: Serine/threonine-protein kinase PAK 5 (Homo sapiens) (UniProt Q9P286); conditions: at 0.1 µM
# [14] = target: Serine/threonine-protein kinase PAK 5 (Homo sapiens) (UniProt Q9P286); conditions: at 1 µM
# [15] = target: Serine/threonine-protein kinase PAK 6 (Homo sapiens) (UniProt Q9NQU5); conditions: at 0.1 µM
# [16] = target: Serine/threonine-protein kinase PAK 6 (Homo sapiens) (UniProt Q9NQU5); conditions: at 1 µM
# [17] = tested on: Tyrosine-protein kinase ABL1 (Homo sapiens), P00519 [E255K]; conditions: at 0.1 µM
# [18] = tested on: Tyrosine-protein kinase ABL1 (Homo sapiens), P00519 [E255K]; conditions: at 1 µM
# [19] = tested on: Tyrosine-protein kinase ABL1 (Homo sapiens), P00519 [H396P]; conditions: at 0.1 µM
# [20] = tested on: Tyrosine-protein kinase ABL1 (Homo sapiens), P00519 [H396P]; conditions: at 1 µM
# [21] = tested on: Tyrosine-protein kinase ABL1 (Homo sapiens), P00519 [M351T]; conditions: at 0.1 µM
# [22] = tested on: Tyrosine-protein kinase ABL1 (Homo sapiens), P00519 [M351T]; conditions: at 1 µM
# [23] = tested on: Tyrosine-protein kinase ABL1 (Homo sapiens), P00519 [Q252H]; conditions: at 0.1 µM
# [24] = tested on: Tyrosine-protein kinase ABL1 (Homo sapiens), P00519 [Q252H]; conditions: at 1 µM
# [25] = tested on: Tyrosine-protein kinase ABL1 (Homo sapiens), P00519 [T315I]; conditions: at 0.1 µM
# [26] = tested on: Tyrosine-protein kinase ABL1 (Homo sapiens), P00519 [T315I]; conditions: at 1 µM
# [27] = tested on: Tyrosine-protein kinase ABL1 (Homo sapiens), P00519 [Y253F]; conditions: at 0.1 µM
# [28] = tested on: Tyrosine-protein kinase ABL1 (Homo sapiens), P00519 [Y253F]; conditions: at 1 µM
# [29] = target: Tyrosine-protein kinase ABL1 (Homo sapiens) (UniProt P00519); conditions: at 0.1 µM
# [30] = target: Tyrosine-protein kinase ABL1 (Homo sapiens) (UniProt P00519); conditions: at 1 µM
# [31] = target: ALK tyrosine kinase receptor (Homo sapiens) (UniProt Q9UM73); conditions: at 0.1 µM
# [32] = target: ALK tyrosine kinase receptor (Homo sapiens) (UniProt Q9UM73); conditions: at 1 µM
# [33] = target: Tyrosine-protein kinase ABL2 (Homo sapiens) (UniProt P42684); conditions: at 0.1 µM
# [34] = target: Tyrosine-protein kinase ABL2 (Homo sapiens) (UniProt P42684); conditions: at 1 µM
# [35] = target: Tyrosine-protein kinase receptor UFO (Homo sapiens) (UniProt P30530); conditions: at 0.1 µM
# [36] = target: Tyrosine-protein kinase receptor UFO (Homo sapiens) (UniProt P30530); conditions: at 1 µM
# [37] = target: Tyrosine-protein kinase Blk (Homo sapiens) (UniProt P51451); conditions: at 0.1 µM
# [38] = target: Tyrosine-protein kinase Blk (Homo sapiens) (UniProt P51451); conditions: at 1 µM
# [39] = target: Cytoplasmic tyrosine-protein kinase BMX (Homo sapiens) (UniProt P51813); conditions: at 0.1 µM
# [40] = target: Cytoplasmic tyrosine-protein kinase BMX (Homo sapiens) (UniProt P51813); conditions: at 1 µM
# [41] = target: Protein-tyrosine kinase 6 (Homo sapiens) (UniProt Q13882); conditions: at 0.1 µM
# [42] = target: Protein-tyrosine kinase 6 (Homo sapiens) (UniProt Q13882); conditions: at 1 µM
# [43] = target: Tyrosine-protein kinase BTK (Homo sapiens) (UniProt Q06187); conditions: at 0.1 µM
# [44] = target: Tyrosine-protein kinase BTK (Homo sapiens) (UniProt Q06187); conditions: at 1 µM
# [45] = target: Tyrosine-protein kinase CSK (Homo sapiens) (UniProt P41240); conditions: at 0.1 µM
# [46] = target: Tyrosine-protein kinase CSK (Homo sapiens) (UniProt P41240); conditions: at 1 µM
# [47] = target: Discoidin domain-containing receptor 2 (Homo sapiens) (UniProt Q16832); conditions: at 0.1 µM
# [48] = target: Discoidin domain-containing receptor 2 (Homo sapiens) (UniProt Q16832); conditions: at 1 µM
# [49] = target: Epidermal growth factor receptor (Homo sapiens) (UniProt P00533); conditions: at 0.1 µM
# [50] = target: Epidermal growth factor receptor (Homo sapiens) (UniProt P00533); conditions: at 1 µM
# [51] = tested on: Epidermal growth factor receptor (Homo sapiens), P00533 [L858R]; conditions: at 0.1 µM
# [52] = tested on: Epidermal growth factor receptor (Homo sapiens), P00533 [L858R]; conditions: at 1 µM
# [53] = tested on: Epidermal growth factor receptor (Homo sapiens), P00533 [L861Q]; conditions: at 0.1 µM
# [54] = tested on: Epidermal growth factor receptor (Homo sapiens), P00533 [L861Q]; conditions: at 1 µM
# [55] = tested on: Epidermal growth factor receptor (Homo sapiens), P00533 [T790M]; conditions: at 0.1 µM
# [56] = tested on: Epidermal growth factor receptor (Homo sapiens), P00533 [T790M]; conditions: at 1 µM
# Cytoplasmic tyrosine-protein kinase BMX (Homo sapiens), sequence (P51813 whole entry): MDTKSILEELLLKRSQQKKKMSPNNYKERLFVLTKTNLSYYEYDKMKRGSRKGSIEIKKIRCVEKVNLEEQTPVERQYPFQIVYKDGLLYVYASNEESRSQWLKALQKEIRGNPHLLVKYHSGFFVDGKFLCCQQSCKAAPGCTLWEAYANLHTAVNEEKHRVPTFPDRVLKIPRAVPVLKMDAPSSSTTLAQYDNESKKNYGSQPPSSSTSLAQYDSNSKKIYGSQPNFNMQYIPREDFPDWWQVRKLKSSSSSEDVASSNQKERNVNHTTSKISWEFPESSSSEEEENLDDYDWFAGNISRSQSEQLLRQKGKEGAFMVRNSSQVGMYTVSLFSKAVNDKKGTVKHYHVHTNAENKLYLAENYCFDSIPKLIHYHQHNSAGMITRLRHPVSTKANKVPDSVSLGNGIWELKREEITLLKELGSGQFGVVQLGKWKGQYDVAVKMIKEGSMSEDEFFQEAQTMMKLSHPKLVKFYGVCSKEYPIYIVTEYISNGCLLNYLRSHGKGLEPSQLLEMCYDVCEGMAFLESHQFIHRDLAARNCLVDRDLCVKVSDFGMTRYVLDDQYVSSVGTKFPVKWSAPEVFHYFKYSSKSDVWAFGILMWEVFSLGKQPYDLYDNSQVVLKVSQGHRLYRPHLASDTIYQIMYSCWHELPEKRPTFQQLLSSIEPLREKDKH
# Serine/threonine-protein kinase 4 (Homo sapiens), sequence (Q13043 whole entry): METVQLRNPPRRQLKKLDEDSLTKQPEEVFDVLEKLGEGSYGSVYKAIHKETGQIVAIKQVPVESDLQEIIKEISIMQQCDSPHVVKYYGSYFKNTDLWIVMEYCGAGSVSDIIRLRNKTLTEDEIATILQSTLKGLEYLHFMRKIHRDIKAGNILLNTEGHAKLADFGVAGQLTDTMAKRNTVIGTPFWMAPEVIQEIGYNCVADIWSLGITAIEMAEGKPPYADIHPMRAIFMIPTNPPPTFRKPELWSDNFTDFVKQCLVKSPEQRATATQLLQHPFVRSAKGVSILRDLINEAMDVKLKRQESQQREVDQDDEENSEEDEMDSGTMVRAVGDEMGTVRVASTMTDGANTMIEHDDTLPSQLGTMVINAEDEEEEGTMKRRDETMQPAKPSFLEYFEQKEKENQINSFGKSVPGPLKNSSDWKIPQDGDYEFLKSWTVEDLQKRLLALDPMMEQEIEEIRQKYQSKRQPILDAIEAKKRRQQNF
# Tyrosine-protein kinase Blk (Homo sapiens), sequence (P51451 2-505 limits assumed): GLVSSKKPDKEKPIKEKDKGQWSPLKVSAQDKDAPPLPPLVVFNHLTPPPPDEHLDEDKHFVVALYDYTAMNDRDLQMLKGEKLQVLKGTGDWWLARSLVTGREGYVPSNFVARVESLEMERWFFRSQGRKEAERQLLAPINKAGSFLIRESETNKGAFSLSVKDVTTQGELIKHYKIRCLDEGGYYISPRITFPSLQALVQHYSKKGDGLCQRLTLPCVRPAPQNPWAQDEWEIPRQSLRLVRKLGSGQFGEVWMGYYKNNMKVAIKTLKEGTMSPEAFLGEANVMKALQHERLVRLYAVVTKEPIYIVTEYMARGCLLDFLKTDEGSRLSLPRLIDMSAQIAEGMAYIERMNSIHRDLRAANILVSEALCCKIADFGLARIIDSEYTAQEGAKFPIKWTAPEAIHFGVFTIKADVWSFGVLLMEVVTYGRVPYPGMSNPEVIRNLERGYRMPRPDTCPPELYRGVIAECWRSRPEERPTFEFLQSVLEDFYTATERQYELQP
# Epidermal growth factor receptor (Homo sapiens), P00533 [T790M], sequence (P00533 whole entry T790M): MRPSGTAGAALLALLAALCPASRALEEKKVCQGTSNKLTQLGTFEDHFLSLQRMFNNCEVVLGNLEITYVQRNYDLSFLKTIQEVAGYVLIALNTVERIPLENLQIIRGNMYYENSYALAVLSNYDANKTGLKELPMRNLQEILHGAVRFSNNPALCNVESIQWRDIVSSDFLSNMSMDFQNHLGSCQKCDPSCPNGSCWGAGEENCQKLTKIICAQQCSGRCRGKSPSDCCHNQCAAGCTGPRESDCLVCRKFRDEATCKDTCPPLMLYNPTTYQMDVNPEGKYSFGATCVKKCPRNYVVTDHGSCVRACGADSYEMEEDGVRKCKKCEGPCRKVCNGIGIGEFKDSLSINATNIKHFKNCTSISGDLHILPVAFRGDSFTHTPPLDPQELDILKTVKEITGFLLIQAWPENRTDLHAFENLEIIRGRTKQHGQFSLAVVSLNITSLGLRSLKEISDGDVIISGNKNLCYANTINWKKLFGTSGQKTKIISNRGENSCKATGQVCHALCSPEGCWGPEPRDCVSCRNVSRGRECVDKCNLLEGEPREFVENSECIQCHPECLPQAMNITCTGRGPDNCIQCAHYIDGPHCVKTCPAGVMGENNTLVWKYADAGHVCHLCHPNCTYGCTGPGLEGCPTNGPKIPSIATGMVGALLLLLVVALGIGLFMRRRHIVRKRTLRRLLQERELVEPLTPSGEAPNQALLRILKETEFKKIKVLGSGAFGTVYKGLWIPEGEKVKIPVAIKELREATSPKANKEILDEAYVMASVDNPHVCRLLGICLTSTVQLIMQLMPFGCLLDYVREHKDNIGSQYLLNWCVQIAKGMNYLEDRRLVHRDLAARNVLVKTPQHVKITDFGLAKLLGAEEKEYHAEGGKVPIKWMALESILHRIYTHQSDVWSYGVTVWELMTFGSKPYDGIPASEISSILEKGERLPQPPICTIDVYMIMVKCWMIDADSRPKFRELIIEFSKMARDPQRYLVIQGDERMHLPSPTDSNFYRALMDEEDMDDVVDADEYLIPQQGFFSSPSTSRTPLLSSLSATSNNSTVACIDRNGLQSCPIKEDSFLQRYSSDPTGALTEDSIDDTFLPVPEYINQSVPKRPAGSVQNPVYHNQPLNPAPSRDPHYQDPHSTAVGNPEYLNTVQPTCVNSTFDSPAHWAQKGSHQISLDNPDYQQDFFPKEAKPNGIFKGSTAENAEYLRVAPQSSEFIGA
# Discoidin domain-containing receptor 2 (Homo sapiens), sequence (Q16832 whole entry, the tested form may be a part): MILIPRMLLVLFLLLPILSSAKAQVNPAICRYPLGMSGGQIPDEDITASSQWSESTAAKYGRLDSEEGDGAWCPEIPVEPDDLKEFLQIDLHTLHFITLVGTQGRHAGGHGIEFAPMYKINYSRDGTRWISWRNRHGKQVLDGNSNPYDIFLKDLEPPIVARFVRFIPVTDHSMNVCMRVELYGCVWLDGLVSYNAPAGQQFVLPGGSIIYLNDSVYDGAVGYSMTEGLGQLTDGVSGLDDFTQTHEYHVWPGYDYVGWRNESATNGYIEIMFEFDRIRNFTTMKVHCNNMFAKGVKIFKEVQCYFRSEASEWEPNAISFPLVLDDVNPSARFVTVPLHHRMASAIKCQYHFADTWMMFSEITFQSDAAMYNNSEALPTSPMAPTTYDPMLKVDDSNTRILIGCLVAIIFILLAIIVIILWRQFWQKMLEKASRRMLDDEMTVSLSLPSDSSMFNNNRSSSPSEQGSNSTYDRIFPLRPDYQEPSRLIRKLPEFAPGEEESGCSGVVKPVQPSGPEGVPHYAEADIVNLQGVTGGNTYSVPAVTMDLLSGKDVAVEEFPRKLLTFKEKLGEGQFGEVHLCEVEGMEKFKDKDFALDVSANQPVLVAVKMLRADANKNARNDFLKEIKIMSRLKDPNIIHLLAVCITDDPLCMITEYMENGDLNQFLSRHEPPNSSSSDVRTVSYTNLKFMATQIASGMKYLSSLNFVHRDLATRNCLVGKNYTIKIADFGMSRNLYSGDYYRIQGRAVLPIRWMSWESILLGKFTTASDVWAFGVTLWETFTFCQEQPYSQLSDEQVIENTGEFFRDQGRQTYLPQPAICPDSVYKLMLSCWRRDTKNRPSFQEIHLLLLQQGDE
# Serine/threonine-protein kinase PAK 1 (Homo sapiens), sequence (Q13153 whole entry): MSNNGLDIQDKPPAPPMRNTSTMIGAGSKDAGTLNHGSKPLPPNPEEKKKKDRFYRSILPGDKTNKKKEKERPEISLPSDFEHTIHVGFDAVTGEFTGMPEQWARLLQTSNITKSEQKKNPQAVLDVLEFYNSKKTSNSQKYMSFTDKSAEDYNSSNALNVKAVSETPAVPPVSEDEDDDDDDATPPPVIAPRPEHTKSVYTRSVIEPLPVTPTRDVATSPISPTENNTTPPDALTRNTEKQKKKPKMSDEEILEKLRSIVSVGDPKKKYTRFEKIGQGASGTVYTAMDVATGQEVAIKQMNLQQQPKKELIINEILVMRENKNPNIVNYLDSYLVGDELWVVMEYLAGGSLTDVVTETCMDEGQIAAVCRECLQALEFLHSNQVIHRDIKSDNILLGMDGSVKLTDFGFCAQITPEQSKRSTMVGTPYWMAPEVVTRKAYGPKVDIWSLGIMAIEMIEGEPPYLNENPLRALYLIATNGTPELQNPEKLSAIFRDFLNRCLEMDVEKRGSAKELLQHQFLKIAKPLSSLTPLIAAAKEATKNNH
# Serine/threonine-protein kinase 26 (Homo sapiens), sequence (Q9P289 2-416 limits assumed): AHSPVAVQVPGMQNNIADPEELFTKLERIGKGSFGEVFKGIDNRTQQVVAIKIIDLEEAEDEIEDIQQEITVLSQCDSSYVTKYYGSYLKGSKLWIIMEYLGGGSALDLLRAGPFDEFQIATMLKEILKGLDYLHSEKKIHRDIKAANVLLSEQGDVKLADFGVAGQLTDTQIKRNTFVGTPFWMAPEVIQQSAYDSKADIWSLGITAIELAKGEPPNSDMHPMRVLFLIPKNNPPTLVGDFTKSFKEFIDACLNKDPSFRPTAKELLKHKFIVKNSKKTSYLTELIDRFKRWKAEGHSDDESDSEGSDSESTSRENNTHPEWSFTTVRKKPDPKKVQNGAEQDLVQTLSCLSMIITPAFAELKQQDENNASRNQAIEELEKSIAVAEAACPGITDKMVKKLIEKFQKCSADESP
smiles,measurement,setting,value
CNC(=O)Oc1cc(C)c(/C=C/c2cncc(C(=O)NC)c2)c(C)c1,inhibition,[1],4.28%
same,inhibition,[2],7.77%
same,inhibition,[3],4.88%
same,inhibition,[4],4.5%
same,inhibition,[5],-0.01%
same,inhibition,[6],-0.02%
same,inhibition,[7],3.48%
same,inhibition,[8],5.41%
same,inhibition,[9],1.99%
same,inhibition,[10],1.98%
same,inhibition,[11],1.98%
same,inhibition,[12],3.68%
same,inhibition,[13],-4.59%
same,inhibition,[14],-1.52%
same,inhibition,[15],5.83%
same,inhibition,[16],-0.24%
same,inhibition,[17],7.72%
same,inhibition,[18],50.5%
same,inhibition,[19],17.9%
same,inhibition,[20],66.5%
same,inhibition,[21],18.4%
same,inhibition,[22],65%
same,inhibition,[23],14.5%
same,inhibition,[24],58.6%
same,inhibition,[25],1.76%
same,inhibition,[26],3.56%
same,inhibition,[27],23%
same,inhibition,[28],69.2%
same,inhibition,[29],12.9%
same,inhibition,[30],55.8%
same,inhibition,[31],2.46%
same,inhibition,[32],14.2%
same,inhibition,[33],9.35%
same,inhibition,[34],64.3%
same,inhibition,[35],-1.68%
same,inhibition,[36],1.31%
same,inhibition,[37],2.38%
same,inhibition,[38],17.7%
same,inhibition,[39],6.61%
same,inhibition,[40],48.2%
same,inhibition,[41],17.1%
same,inhibition,[42],66.2%
same,inhibition,[43],3.71%
same,inhibition,[44],7.17%
same,inhibition,[45],7.8%
same,inhibition,[46],23%
same,inhibition,[47],1.69%
same,inhibition,[48],4.31%
same,inhibition,[49],1.01%
same,inhibition,[50],3.7%
same,inhibition,[51],1.37%
same,inhibition,[52],18.1%
same,inhibition,[53],1.07%
same,inhibition,[54],2.38%
same,inhibition,[55],0.88%
same,inhibition,[56],0.02%
